Test results reported in PubChem BioAssay (NCATS).
Records with an inconclusive call do not appear. Active and inactive are the calls of the source. The call rests on the fitted dose curve; in most records, active means well fitted curve in the direction sought with a large enough effect; inconclusive means small, poorly fitted or top-dose-only effect, or another doubt; inactive means no such curve, though single readings can be large; an effect the other way counts as inactive or inconclusive.

What was measured:
[1] = Cellular Toxicity (caspase-3) N2a (AID 665); details: Potency: caspase-3 activation;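 further: compound exposure lasted 16 h at 37 °C before readout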
Method in brief: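 Concentration-response qHTS: compound-induced caspase-3/7 luminescence in N2a cells (16 h, 37 °C), relative to DMSO and 10 uM staurosporine controls; AC50 obtained using the standard Hill equation.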

[2] = Cellular Toxicity (caspase-3) NIH 3T3 (AID 666);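 further: caspase signal read after 16 h compound exposure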
Method in brief: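 Activity: caspase-3/7 induction, NIH 3T3 cells, 16 hr treatment at 37°C, luminescent Caspase-Glo detection; AC50 via Hill equation.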

[3] = Cellular Toxicity (caspase-3) Renal Proximal Tubule (AID 667);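 further: cells exposed to compound for 16 hours at 37 °C before detection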
Method in brief: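 In qHTS format, rat primary proximal tubule cells seeded at 1000 per well are exposed to compounds for 16 hours at 37 °C. An increase in Caspase-Glo 3/7 luminescence indicates caspase activation.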

[4] = molecular target: Cytochrome P450 3A4 (Homo sapiens) (UniProt P08684); test: qHTS Assay for Inhibitors and Substrates of Cytochrome P450 3A4 (AID 884); further: series mostly up to about 57 µM; nearly all actives have a fitted effect of over 50% in size
Method in brief: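 Luminescent readout of luciferin produced by CYP3A4 (20 nM) dealkylation of Luciferin-PPXE, 25 uM (its KM). NADPH-driven reaction ran 60 min at RT after 10 min compound preincubation; data scaled to 57 uM ketoconazole as 100% inhibition.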

[5] = Cell Viability - LYMP2-001 (AID 921); further: series mostly up to about 92 µM; nearly all actives have a fitted effect of over 70% in size
Method in brief: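 qHTS, 1536-well; lymphoblastoid cells, 24 hr compound, 37 C; ATP by CellTiter-Glo, 30 min RT; luminescence; Hill-fit AC50.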

[6] = MultiTox-Fluor Cytotoxicity Assay - LYMP1-001 - Dead Cells (AID 946)
Method in brief: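 AC50 from Hill fit of concentration-response; data normalized to DMSO (basal) and 15 uM tetraoctylammonium bromide (100%). LYMP1-001 lymphoblastoid cells, 2500/well, 16 hr compound at 37 C; dead-cell protease fluorescence, Ex/Em 485/520.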

[7] = MultiTox-Fluor Cytotoxicity Assay - LYMP1-001 - Live Cells (AID 947)
[8] = Cell Viability - LYMP1-002 - Assay at 16 hr (AID 948)
Method in brief: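 Acute cytotoxicity is scored as a concentration-dependent fall in intracellular ATP in a human lymphoblastoid line (LYMP1-002) after 16 hr compound exposure at 37 C, measured by luciferase luminescence.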

[9] = MultiTox-Fluor Cytotoxicity Assay - LYMP1-002 - Live Cells (AID 955)
Method in brief: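 In this qHTS viability format, lymphoblastoid cells (LYMP1-002, human) received compound for 16 hr at 37 C. Fluorogenic GF-AFC cleavage by viable cells was detected at 405/510 nm after 1 h at room temperature.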

[10] = MultiTox-Fluor Cytotoxicity Assay - LYMP1-002 - Dead Cells (AID 960); further: nearly all actives have a fitted effect of over 60% in size
Method in brief: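 Concentration-dependent increases in membrane-leaked protease activity are quantified in LYMP1-002 cells after 16 hr treatment; values are normalized against DMSO and tetraoctylammonium bromide (15 uM) controls and AC50 derived by Hill modeling.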

[11] = MultiTox-Fluor Cytotoxicity Assay - LYMP1-003 - Live Cells (AID 962);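 further: cytotoxic hits lower the live-cell protease signal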
Method in brief: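 Human lymphoblastoid line LYMP1-003 in complete culture medium, treated 16 hr with titrated compounds. Viable cells quantified via cell-permeant GF-AFC substrate fluorescence; AC50 derived by Hill fitting.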

[12] = Cell Viability - LYMP1-003 - Assay at 24 hr (AID 963)
Method in brief: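 The lymphoblastoid line was treated with titrated compounds for 24 hours, and viable cell number estimated from luciferase-based ATP luminescence.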

[13] = Cell Viability - LYMP1-003 - Assay at 40 hr (AID 964); further: series mostly up to about 92 µM; nearly all actives have a fitted effect of over 60% in size
Method in brief: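 Acute toxicity is scored as a concentration-dependent loss of intracellular ATP in LYMP1-003 cells (2500/well, complete medium) after 40 hr at 37 C, measured by CellTiter-Glo luminescence; AC50 values derive from standard Hill modelling.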

[14] = Cell Viability - LYMP2-003 (AID 965);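 further: cells exposed to compounds for 24 h before reading; nearly all actives have a fitted effect of over 50% in size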
Method in brief: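 Acute cytotoxicity is scored as a concentration-dependent drop in intracellular ATP, measured by luciferase luminescence in human lymphoblastoid cells treated for 24 hours at 37 C. AC50 values derive from Hill-equation modelling.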

[15] = Cell Viability - LYMP2-004 (AID 966); further: nearly all actives have a fitted effect of over 65% in size
Method in brief: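 Viable-cell number estimated from ATP luminescence (CellTiter-Glo) in 2500 human lymphoblastoid cells/well after 24 hr at 37 C with compound. AC50 fitted to the standard Hill equation.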

[16] = Cell Viability - LYMP2-005 (AID 967); further: series mostly up to about 92 µM
Method in brief: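 qHTS viability screen in LYMP2-005 cells: 24 h at 37 C with compound, ATP luminescence via CellTiter-Glo, AC50 from Hill curves.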

[17] = Cell Viability - LYMP2-009 (AID 968); further: series mostly up to about 92 µM; nearly all actives have a fitted effect of over 55% in size
[18] = Cell Viability - LYMP2-011 (AID 969); further: nearly all actives have a fitted effect of over 60% in size
Method in brief: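 Cells seeded at 2500 per well rest 5 hr before compound addition, then incubate 24 hr at 37 C. CellTiter-Glo reagent is added for 30 min at room temperature before luminescence detection.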

[19] = Cell Viability - LYMP2-013 (AID 970); further: series mostly up to about 92 µM; nearly all actives have a fitted effect of over 55% in size
Method in brief: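 In complete culture medium, human lymphoblastoid cells were dosed for 24 hr at 37 C, with tetraoctylammonium bromide (6.4pM to 92 uM) as positive control. Viability reflects luciferase-based ATP signal; AC50 derived from concentration-response curves.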

[20] = Cell Viability - LYMP2-015 (AID 971); further: nearly all actives have a fitted effect of over 55% in size
Method in brief: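 AC50 values reflect Hill-model fits of ATP-based luminescence (CellTiter-Glo) from a human lymphoblastoid line, 2500 cells/well, treated 24 hr at 37 C.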

[21] = Cell Viability - LYMP2-017 (AID 972);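 further: series mostly up to about 92 µM; cells exposed to compound for 24 hours at 37 °C; nearly all actives have a fitted effect of over 55% in size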
Method in brief: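 In this qHTS format, lymphoblastoid cells in complete medium receive test compound for a day at 37 C before ATP content is quantified by luciferase luminescence. Reported AC50 figures come from standard Hill-equation curve fitting.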

[22] = Cell Viability - LYMP2-019 (AID 973); further: nearly all actives have a fitted effect of over 55% in size
Method in brief: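 AC50 values come from Hill-equation modelling of qHTS concentration-response curves, where viability is measured as luciferase-based ATP luminescence in the lymphoblastoid line after 24 hr compound exposure in complete culture medium.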

[23] = Cell Viability - LYMP2-021 (AID 974)
Method in brief: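 In qHTS format, compounds are tested against 2500 lymphoblastoid cells per well for 24 h; viable cell number is inferred from ATP-driven luciferase light, and Hill-equation fitting yields AC50 values.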

Measured: Potency

Cytochrome P450 3A4 (Homo sapiens), sequence (P08684 whole entry, looked up): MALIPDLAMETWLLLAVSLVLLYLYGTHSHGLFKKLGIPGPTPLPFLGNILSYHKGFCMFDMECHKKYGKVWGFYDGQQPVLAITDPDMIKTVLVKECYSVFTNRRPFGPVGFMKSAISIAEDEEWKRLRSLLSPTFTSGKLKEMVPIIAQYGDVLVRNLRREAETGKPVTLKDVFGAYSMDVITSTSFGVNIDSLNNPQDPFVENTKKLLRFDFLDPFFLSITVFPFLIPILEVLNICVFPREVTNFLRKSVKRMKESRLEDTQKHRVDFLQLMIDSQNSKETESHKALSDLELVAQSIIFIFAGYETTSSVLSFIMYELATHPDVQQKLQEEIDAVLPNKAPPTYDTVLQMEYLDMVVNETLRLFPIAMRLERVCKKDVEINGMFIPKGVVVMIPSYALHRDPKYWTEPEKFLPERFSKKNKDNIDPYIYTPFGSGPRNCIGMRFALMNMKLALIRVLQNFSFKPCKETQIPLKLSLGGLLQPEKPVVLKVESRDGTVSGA

Cc1cccc(O)c1C
inactive: all assays above
